For assay [1], the system named is TXK.
Assay [2] deals with TYK2(JH2domain-pseudokinase).
In assay [3] the test system is TYRO3.
The subject of assay [4] is ULK3.
Assay [5] relates to T1, VEGFR2.
T1 construct: gene KDR

The subject of assay [6] is VRK2.
The test system of assay [7] is WNK4.
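Note: kd values determined as follow-up on hits from a single-replicate KINOMEscan panel screen.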

For orientation: Kd means the equilibrium constant for the complex coming apart. Higher therefore signals a looser complex. Regarding `CN(C)c1cc(-c2ccc3c(N)n[nH]c3c2)nc(N)n1` [GSK2219329], the Kd in assay [1] was > 10 µM.
For the compound `O=C(NCCNc1ccnc(Nc2ccc(F)cc2)n1)Nc1ccc2c(c1)OCO2` [GSK1379882], the Kd in assay [1] is > 10 µM.
Consider `Nc1n[nH]c2ncc(-c3ccccc3)cc12` [SB-517081], for which the equilibrium dissociation constant (Kd) in assay [2] turned out to be 0.95 µM.
For `COc1cc(OC)cc(-c2cc3cnc(N)nc3nc2NC(=O)NC(C)(C)C)c1`, the Kd in assay [3] is > 10 µM.
As to `COc1ccc(-c2coc3ccc(-c4nnc(SCc5cccc(C#N)c5)o4)cc23)cc1`, the Kd in assay [4] was > 10 µM.
The compound `COc1cc2nccc(Nc3ccc(OCc4ccc(NC(C)=O)cc4)cc3)c2cc1OC.Cl` [GW440135] displayed a Kd in assay [5] of 0.053 µM.
Regarding `CN1C(=O)C(Nc2cc(Cl)c(O)c(Cl)c2)=C(c2ccc(Cl)cc2)C1=O` [SB-404321], in assay [6], the Kd is > 10 µM.
`OCCCNc1nccc(-c2c(-c3cccc(C(F)(F)F)c3)nn3cc(C(F)(F)F)ccc23)n1` [GW630813]: the Kd in assay [7] was > 10 µM.

Values taken from publication PMC5540273 (PLoS ONE, 2017).
